PubChem BioAssay (EPA / NIEHS)
Where “and” joins values, the source holds several entries; their conditions need not be identical. Equal values may be shown once. Results filed as inconclusive are left out. Some compounds were tested as several samples or in several runs, with calls that do not always agree. Calls of active or inactive are those of the source. How the source made its calls, unless noted: active means hit-call score of the fitted dose curve at least 0.9, where 1 is the maximum; inactive means score below 0.9.

Key:
[1] = read-out: Monocyte Chemoattractant Protein-1 (MCP1), CCL2 (gene 6347); assay: BSK_SAg_MCP1: BioMAP Diversity Plus: SAg Assay for Monocyte Chemoattractant Protein-1 (MCP1) Biomarker Activity (AID 2283090); conditions: primary human HUVEC with PBMC; actives raise or lower the signal
Summary of the method: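 MCP-1 levels in the endothelial–PBMC SAg co-culture were quantified by ELISA at 24 h post-dosing; both increases and decreases versus DMSO scored. Cytotoxicity monitored by SRB total protein in parallel cultures.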

[2] = read-out: E-selectin (Homo sapiens) (UniProt P16581); assay: BSK_SAg_Eselectin: BioMAP Diversity Plus: SAg Assay for Eselectin Biomarker Activity (AID 2283091); conditions: primary human HUVEC with PBMC; actives raise or lower the signal
Summary of the method: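 Co-culture: HUVEC + PBMC. Dose compound; 24 h. ELISA for E-selectin. Bidirectional fit vs DMSO.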

[3] = read-out: Monokine induced gamma interferon (MIG), CXCL9 (gene 4283); assay: BSK_SAg_MIG: BioMAP Diversity Plus: SAg Assay for Monokine induced gamma interferon (MIG) Biomarker Activity (AID 2283092); conditions: primary human HUVEC with PBMC; actives raise or lower the signal
Summary of the method: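 HUVEC plus human PBMC co-culture, chemicals dosed and MIG (CXCL9) quantified by ELISA at 24 h. Bidirectional curve fitting against DMSO as negative control and baseline, so both gain and loss of signal count as activity.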

[4] = BSK_SAg_PBMCCytotoxicity: PBMC Cytotoxicity Assessment in the BioMAP Diversity Plus: SAg Assay (AID 2283093); conditions: primary human HUVEC with PBMC;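 further: PBMC viability measured as Alamar Blue reduction fluorescence at 546/580 nm; fitted both ways against DMSO so a hit may be loss or gain of signal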;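 on AC50: PBMC superantigen activated with SEB plus TSST-1 one hour after compound addition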
Summary of the method: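 Human umbilical vein endothelial cells co-cultured with PBMC; PBMC (75,000/well) pre-treated with compound 1 h, then activated with SEB and TSST-1 (20 ng/mL final each) for 90 h. Alamar Blue added 6 h, fluorescence 546/580 nm; bidirectional fit versus DMSO.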

[5] = read-out: Interleukin-8 (IL8), CXCL8 (gene 3576); assay: BSK_SAg_IL8: BioMAP Diversity Plus: SAg Assay for Interleukin-8 (IL8) Biomarker Activity (AID 2283094); conditions: primary human HUVEC with PBMC; actives raise or lower the signal
Summary of the method: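 Human umbilical vein endothelial cells co-cultured with PBMC, stimulated with superantigen; IL-8 measured by ELISA 24 h after chemical dosing. Bidirectional fitting versus DMSO; SRB staining in parallel cultures tracks cytotoxicity.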

[6] = BSK_SAg_Proliferation: Cell Proliferation Assessment in the BioMAP Diversity Plus: SAg Assay (AID 2283095); conditions: primary human HUVEC with PBMC
Summary of the method: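 Human umbilical vein endothelial cells co-cultured with PBMC; sulforhodamine B total-protein staining (0.1% SRB after 10% TCA fixation, absorbance 560 nm) at 96 h in sub-confluent culture. Fitted bidirectionally against DMSO.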

[7] = BSK_SAg_SRB: Viability Assessment in the BioMAP Diversity Plus: SAg Assay (AID 2283096); conditions: primary human HUVEC with PBMC;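 further: cells read one day after compound addition; hits may be either gain or loss of signal compared with DMSO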
Summary of the method: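 Endothelial/PBMC primary human co-culture; compound 24 h; fix 10% TCA, stain 0.1% SRB, A560; protein content as cytotoxicity proxy; bidirectional curve fit, DMSO = baseline.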

[8] = target: human CYP1A1, CYP1A1 (gene 1543) (UniProt P04798); assay: NVS_ADME_hCYP1A1: NovaScreen (NVS) CYP450-related Enzyme Activity (ADME) Assay for human CYP1A1 (AID 2283100; active means hit-call score of the fitted dose curve at least 0.9, where 1 is the maximum)
human CYP1A1, CYP1A1 (gene 1543), sequence (P04798 whole entry, looked up): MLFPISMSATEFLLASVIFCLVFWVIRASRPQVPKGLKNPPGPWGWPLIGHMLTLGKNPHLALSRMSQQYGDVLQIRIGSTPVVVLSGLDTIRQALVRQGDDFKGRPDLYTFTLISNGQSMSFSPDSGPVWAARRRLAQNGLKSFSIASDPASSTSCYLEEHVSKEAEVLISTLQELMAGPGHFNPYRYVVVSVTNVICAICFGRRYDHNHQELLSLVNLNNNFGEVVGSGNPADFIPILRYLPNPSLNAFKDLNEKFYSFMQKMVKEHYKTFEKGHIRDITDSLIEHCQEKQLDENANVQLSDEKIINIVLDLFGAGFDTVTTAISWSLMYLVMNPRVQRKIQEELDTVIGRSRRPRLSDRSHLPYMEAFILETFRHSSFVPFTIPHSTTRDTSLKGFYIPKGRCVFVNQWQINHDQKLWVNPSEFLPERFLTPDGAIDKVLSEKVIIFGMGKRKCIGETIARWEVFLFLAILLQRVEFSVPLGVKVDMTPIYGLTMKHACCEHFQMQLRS
Summary of the method: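 Recombinant hCYP1A1 + fluorogenic substrate, cell-free; 1 h; fluorescence read. Single-point 10 uM (duplicate) → concentration series, max 20 uM. Acetonitrile negative control.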

[9] = target: human CYP2C9, CYP2C9 (gene 1559) (UniProt P11712); assay: NVS_ADME_hCYP2C9: NovaScreen (NVS) CYP450-related Enzyme Activity (ADME) Assay for human CYP2C9 (AID 2283108; active means hit-call score of the fitted dose curve at least 0.9, where 1 is the maximum)
human CYP2C9, CYP2C9 (gene 1559), sequence (P11712 whole entry, looked up): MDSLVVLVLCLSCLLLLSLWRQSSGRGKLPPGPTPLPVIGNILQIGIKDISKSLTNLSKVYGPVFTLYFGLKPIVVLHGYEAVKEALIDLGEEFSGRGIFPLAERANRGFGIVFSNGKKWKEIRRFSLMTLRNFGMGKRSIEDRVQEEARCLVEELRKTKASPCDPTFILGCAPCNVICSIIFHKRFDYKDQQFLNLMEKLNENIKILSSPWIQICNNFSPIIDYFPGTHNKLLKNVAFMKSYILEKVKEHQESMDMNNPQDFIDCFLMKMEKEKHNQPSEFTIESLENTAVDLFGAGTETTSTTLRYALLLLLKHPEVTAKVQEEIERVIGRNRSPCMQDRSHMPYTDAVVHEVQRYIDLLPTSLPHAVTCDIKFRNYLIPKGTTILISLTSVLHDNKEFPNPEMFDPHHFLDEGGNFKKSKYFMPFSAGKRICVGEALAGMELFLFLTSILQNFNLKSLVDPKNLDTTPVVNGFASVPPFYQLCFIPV
Summary of the method: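 Cell-free assay of recombinant human CYP2C9 produced in Sf9 cells, with enzyme activity read by fluorescence intensity 0.75 h after compound addition. Loss of signal versus an acetonitrile negative control indicates inhibition. Primary screen used 10 uM in duplicate; actives were retested in concentration series.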

[10] = target: Cytochrome P450 2C19 (Homo sapiens) (UniProt P33261); assay: NVS_ADME_hCYP2C19: NovaScreen (NVS) CYP450-related Enzyme Activity (ADME) Assay for human CYP2C19 (AID 2283113; active means hit-call score of the fitted dose curve at least 0.9, where 1 is the maximum;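 on AC50: potency for inhibition seen as loss of fluorescent signal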)
Summary of the method: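 Fluorescence intensity was measured 1 hour after chemicals were added to insect-cell-derived recombinant CYP2C19 with fluorogenic substrate. Decreased signal versus acetonitrile control was taken as reduced enzyme activity; initial testing used 10 uM in duplicate.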

[11] = target: human CYP2B6, CYP2B6 (gene 1555) (UniProt P20813); assay: NVS_ADME_hCYP2B6: NovaScreen (NVS) CYP450-related Enzyme Activity (ADME) Assay for human CYP2B6 (AID 2283101; active means hit-call score of the fitted dose curve at least 0.9, where 1 is the maximum)
human CYP2B6, CYP2B6 (gene 1555), sequence (P20813 whole entry, looked up): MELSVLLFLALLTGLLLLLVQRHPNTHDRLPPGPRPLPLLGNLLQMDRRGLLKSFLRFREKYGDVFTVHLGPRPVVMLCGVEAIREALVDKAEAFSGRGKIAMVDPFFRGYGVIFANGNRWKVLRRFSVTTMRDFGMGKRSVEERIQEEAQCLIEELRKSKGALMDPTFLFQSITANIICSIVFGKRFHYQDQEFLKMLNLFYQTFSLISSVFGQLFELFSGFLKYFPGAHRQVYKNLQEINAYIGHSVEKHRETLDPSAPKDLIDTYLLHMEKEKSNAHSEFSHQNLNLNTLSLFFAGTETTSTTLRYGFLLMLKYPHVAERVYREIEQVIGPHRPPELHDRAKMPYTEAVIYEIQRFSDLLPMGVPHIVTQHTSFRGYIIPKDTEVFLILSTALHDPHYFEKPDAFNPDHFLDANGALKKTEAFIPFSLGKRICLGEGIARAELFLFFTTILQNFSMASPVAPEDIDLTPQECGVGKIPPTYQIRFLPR
Summary of the method: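 Recombinant human CYP2B6 with fluorogenic substrate, read by fluorescence intensity 1 h after dosing. Primary screen in duplicate at 10 uM, actives followed in concentration series; signal loss relative to acetonitrile control.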

[12] = target: human CYP1A2, CYP1A2 (gene 1544) (UniProt P05177); assay: NVS_ADME_hCYP1A2: NovaScreen (NVS) CYP450-related Enzyme Activity (ADME) Assay for human CYP1A2 (AID 2283102; active means hit-call score of the fitted dose curve at least 0.9, where 1 is the maximum;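 further: potency for inhibition since loss of fluorescence marks reduced CYP1A2 activity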)
human CYP1A2, CYP1A2 (gene 1544), sequence (P05177 whole entry, looked up): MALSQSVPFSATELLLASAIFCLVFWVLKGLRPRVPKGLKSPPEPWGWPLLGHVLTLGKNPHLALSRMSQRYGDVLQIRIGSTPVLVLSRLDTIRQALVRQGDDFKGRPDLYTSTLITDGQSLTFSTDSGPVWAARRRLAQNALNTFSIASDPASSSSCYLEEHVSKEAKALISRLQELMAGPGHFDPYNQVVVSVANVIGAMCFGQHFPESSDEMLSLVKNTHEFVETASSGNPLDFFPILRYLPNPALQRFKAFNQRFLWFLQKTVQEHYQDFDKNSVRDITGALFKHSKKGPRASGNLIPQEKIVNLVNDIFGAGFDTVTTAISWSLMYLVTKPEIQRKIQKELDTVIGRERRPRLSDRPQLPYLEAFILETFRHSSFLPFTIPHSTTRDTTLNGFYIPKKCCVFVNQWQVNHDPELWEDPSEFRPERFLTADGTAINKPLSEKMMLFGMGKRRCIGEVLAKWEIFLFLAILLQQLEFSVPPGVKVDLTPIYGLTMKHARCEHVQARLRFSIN
Summary of the method: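 rec. hCYP1A2 (insect cells), cell-free; fluorogenic substrate; 0.5 h; FI read. Baseline = acetonitrile; signal loss = inhibition. 10 uM duplicate primary → conc. series for actives.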

[13] = target: Cytochrome P450 3A4 (Homo sapiens) (UniProt P08684); assay: NVS_ADME_hCYP3A4: NovaScreen (NVS) CYP450-related Enzyme Activity (ADME) Assay for human CYP3A4 (AID 2283110; active means hit-call score of the fitted dose curve at least 0.9, where 1 is the maximum)
Cytochrome P450 3A4 (Homo sapiens), sequence (P08684 whole entry, looked up): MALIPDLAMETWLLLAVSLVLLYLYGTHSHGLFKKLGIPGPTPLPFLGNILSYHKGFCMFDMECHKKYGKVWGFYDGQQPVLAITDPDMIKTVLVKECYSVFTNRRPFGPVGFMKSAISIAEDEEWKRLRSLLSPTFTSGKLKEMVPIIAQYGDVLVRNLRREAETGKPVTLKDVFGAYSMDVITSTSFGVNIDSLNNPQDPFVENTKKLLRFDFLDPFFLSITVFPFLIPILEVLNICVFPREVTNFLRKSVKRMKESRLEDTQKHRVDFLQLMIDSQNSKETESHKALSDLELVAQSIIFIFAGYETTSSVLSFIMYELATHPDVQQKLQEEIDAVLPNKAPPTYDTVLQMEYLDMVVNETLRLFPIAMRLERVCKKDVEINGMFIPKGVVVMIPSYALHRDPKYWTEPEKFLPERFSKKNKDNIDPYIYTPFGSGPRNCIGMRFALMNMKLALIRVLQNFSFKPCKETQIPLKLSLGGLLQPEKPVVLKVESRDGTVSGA
Summary of the method: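 Cell-free assay using insect-cell-expressed human CYP3A4 with a fluorogenic substrate; fluorescence intensity was read 0.33 hour after dosing. Loss of signal relative to acetonitrile vehicle indicated inhibition. Primary single-concentration screen at 10 uM, in duplicate, then concentration series.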

[14] = target: human CYP2D6, CYP2D6 (gene 1565) (UniProt P10635); assay: NVS_ADME_hCYP2D6: NovaScreen (NVS) CYP450-related Enzyme Activity (ADME) Assay for human CYP2D6 (AID 2283107; active means hit-call score of the fitted dose curve at least 0.9, where 1 is the maximum)
human CYP2D6, CYP2D6 (gene 1565), sequence (P10635 whole entry, looked up): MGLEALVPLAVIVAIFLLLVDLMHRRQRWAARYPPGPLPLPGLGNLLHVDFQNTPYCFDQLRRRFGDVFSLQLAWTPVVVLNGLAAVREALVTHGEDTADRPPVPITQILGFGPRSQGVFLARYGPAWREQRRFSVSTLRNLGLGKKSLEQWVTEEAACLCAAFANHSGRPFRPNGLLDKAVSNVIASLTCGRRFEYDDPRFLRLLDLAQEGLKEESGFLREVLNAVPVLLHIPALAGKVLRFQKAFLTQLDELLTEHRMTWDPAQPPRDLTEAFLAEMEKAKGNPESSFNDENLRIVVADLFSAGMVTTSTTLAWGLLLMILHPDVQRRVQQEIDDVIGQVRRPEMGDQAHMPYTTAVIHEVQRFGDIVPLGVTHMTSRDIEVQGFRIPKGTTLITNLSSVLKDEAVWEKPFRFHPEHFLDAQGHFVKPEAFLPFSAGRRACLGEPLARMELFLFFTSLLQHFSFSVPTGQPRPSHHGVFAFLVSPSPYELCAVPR
Summary of the method: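 Insect-cell recombinant enzyme + fluorogenic substrate, cell-free; 1 h incubation; fluorescence intensity readout. Acetonitrile = neg. ctrl/baseline. Single-point 10 uM, duplicate; follow-up concentration series.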

[15] = target: human CYP4F12, CYP4F12 (gene 66002) (UniProt Q9HCS2); assay: NVS_ADME_hCYP4F12: NovaScreen (NVS) CYP450-related Enzyme Activity (ADME) Assay for human CYP4F12 (AID 2283111; active means hit-call score of the fitted dose curve at least 0.9, where 1 is the maximum)
human CYP4F12, CYP4F12 (gene 66002), sequence (Q9HCS2 whole entry, looked up): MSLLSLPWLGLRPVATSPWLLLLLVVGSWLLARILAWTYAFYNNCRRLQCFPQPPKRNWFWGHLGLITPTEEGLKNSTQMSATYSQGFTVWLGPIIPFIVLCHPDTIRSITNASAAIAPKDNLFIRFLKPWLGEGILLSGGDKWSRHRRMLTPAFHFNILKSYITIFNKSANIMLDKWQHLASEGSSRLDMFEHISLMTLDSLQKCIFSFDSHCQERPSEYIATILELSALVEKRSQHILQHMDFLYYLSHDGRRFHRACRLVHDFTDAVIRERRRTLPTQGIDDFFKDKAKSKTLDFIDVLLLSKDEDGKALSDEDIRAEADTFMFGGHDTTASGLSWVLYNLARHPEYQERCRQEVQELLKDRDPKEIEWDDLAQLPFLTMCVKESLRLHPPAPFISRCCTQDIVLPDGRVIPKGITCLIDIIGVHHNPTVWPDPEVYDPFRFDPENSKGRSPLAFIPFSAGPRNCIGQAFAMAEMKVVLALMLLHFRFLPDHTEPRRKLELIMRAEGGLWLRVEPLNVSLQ
Summary of the method: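 Cell-free fluorescence assay of recombinant human CYP4F12 activity on a specific substrate, read 0.5 h after dosing. Primary screen in duplicate at 10 uM, then concentration series for actives; loss of signal fitted against acetonitrile negative control.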

[16] = target: rat CYP1A2, Cyp1a2 (gene 24297) (UniProt P04799); assay: NVS_ADME_rCYP1A2: NovaScreen (NVS) CYP450-related Enzyme Activity (ADME) Assay for rat CYP1A2 (AID 2283115; active means hit-call score of the fitted dose curve at least 0.9, where 1 is the maximum)
rat CYP1A2, Cyp1a2 (gene 24297), sequence (P04799 whole entry, looked up): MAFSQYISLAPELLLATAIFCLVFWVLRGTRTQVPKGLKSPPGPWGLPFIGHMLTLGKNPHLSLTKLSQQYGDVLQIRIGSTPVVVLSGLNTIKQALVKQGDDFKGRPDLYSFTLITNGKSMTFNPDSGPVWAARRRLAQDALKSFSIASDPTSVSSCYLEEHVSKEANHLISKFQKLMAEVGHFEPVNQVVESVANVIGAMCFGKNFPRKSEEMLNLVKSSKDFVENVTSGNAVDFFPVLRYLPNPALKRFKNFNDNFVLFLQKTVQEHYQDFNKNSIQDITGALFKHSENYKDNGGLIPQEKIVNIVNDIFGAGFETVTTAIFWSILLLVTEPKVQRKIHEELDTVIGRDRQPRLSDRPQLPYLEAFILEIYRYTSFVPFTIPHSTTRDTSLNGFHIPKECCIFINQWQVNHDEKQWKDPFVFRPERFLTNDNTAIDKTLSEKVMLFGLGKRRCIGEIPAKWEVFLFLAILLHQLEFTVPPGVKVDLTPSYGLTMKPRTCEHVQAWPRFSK
Summary of the method: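 Cell-free recombinant rat enzyme with fluorogenic substrate, read by fluorescence intensity 1 hour after dosing. Loss of signal versus acetonitrile negative control; primary screen at 10 uM in duplicate, actives followed in concentration series.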

Measured: AC50

E-selectin (Homo sapiens), sequence (P16581 whole entry, looked up): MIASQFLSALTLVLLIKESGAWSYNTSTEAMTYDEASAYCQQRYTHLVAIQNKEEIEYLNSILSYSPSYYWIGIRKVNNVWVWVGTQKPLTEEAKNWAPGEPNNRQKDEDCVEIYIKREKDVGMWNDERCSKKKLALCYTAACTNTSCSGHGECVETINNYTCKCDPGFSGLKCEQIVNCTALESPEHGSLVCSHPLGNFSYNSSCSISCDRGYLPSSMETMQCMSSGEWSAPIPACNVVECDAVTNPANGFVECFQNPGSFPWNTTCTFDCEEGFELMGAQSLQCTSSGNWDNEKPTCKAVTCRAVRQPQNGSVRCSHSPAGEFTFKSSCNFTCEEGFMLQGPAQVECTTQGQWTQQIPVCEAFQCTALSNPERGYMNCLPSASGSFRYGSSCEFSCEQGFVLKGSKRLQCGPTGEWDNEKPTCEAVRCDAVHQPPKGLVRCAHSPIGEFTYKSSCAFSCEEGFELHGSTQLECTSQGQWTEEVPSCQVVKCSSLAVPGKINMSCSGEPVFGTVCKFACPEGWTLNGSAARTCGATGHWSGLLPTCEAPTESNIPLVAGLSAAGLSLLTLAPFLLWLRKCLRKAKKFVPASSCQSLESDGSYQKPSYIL

c1nc[nH]n1
inactive: [1] | [2] | [3] | [4] | [5] | [6] | [7]

OCC(F)(F)OC(F)(F)C(F)(F)OC(F)(F)C(F)(F)OC(F)(F)F
active: [1] 45.9 µM and 24.8 µM | [2] 39.4 µM and 45.2 µM | [4] 15.3 µM and 21.2 µM | [5] 43.9 µM and 43.4 µM | [6] 39 µM and 21 µM | [7] 30 µM
inactive: [3] | [7]

Cc1c([N+](=O)[O-])cc2c(c1[N+](=O)[O-])C(C)(C)CC2(C)C
inactive: [1] | [2] | [3] | [5] | [7]
active: [4] 15.3 µM | [6] 7.41 µM

O=C(O)C(Cl)Cl
inactive: [1] | [2] | [3] | [4] | [5] | [6] | [7]

COP(N)(=S)OC
inactive: [1] | [2] | [3] | [4] | [5] | [6] | [7]

CCCCN(CCCC)SN(C)C(=O)Oc1cccc2c1OC(C)(C)C2
active: [1] 37 µM | [2] 32.6 µM | [3] 32.1 µM | [4] 25 µM | [5] 33 µM | [6] 9.37 µM | [7] 24 µM | [9] 16.8 µM
inactive: [8] | [10]

O=S1(=O)OCC2C(CO1)C1(Cl)C(Cl)=C(Cl)C2(Cl)C1(Cl)Cl (stereo not given)
active: [10] 2.43 µM
inactive: [1] | [2] | [3] | [4] | [5] | [6] | [7]

CCOP(=S)(OCC)SCn1nnc2ccccc2c1=O
active: [2] 15.9 µM | [9] 1.43 µM | [10] 3.57 µM
inactive: [1] | [3] | [4] | [5] | [6] | [7]

CCOP(=S)(Oc1ccc([N+](=O)[O-])cc1)c1ccccc1 (stereo not given)
inactive: [1] | [2] | [3] | [4] | [5] | [7]
active: [6] 22.6 µM | [11] 4.41 µM | [12] 5.08 µM | [9] 5.15 µM | [13] 3.84 µM | [10] 0.198 µM

CCNc1nc(Cl)nc(NC(C)(C)C)n1
active: [1] 6.26 µM | [10] 6.82 µM
inactive: [2] | [3] | [4] | [5] | [6] | [7]

Cc1ccc2c(c1N)C(=O)c1ccccc1C2=O
active: [14] 5 µM | [9] 0.0118 µM | [10] 3.02 µM
inactive: [1] | [2] | [3] | [4] | [5] | [6] | [7] | [13]

OCC1CO1 (stereo not given)
inactive: [1] | [3] | [4] | [5] | [6] | [7]

O=P1(N(CCCl)CCCl)NCCCO1 (stereo not given)
inactive: [1] | [2] | [3] | [4] | [5] | [6] | [7] | [15]

CC(C)Nc1ccc(Nc2ccccc2)cc1
active: [1] 6.2 µM | [2] 5.98 µM | [3] 9.5 µM | [4] 0.016 µM | [5] 5.34 µM | [6] 0.0375 µM | [7] 14.1 µM | [9] 2.66 µM | [10] 3.42 µM
inactive: [14]

CC(C)(C)c1ccc(O)cc1
inactive: [1] | [2] | [3] | [5] | [6] | [7]

O=[N+]([O-])c1ccccc1
inactive: [1] | [2] | [3] | [4] | [5] | [6] | [7] | [15]

c1ccc2c(c1)sc1ccccc12
inactive: [1] | [2] | [3] | [4] | [5] | [6] | [7] | [16]
